Assay outcomes (PubChem)
Shown are actives, neighbours in structure and some others; about 2.8% of the full set was active somewhere.
HIF-2a block: blocks HIF-2a reporter activity; 786-0 RCC cells HIF-2a reporter, luciferase luminescence, overnight; inhibition, % at 18.8 µM; 360,000 compounds, 0.72% hits; AID 624352;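 active = inhibition of the luminescence signal of 40% or more relative to plate controls, in a single-dose primary screen at 18.75 µM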
Peg3 prom inh-1: inhibitors of Peg3 promoter; inhibition, % at 20 µM; AID 588405; 360,000 compounds, 1.7% hits; HeLa PEG-Prom luciferase reporter, luminescence, overnight;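 active = inhibition of at least 50% at 20 µM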
KKLEB cytotox: CF airway cell cytotoxicity counter-screen. KKLEB CF airway cells viability, ATPlite luminescence, overnight; hits give low values; cells stimulated with P. aeruginosa culture filtrate. activity change (cytotoxicity), % at 5 µM. 360,000 compounds, 0.36% hits. AID 602141;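 active = corrected activity change at or below -50% at 5 µM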
Shn3 inh set2: Schnurri-3 reporter inhibition in Clone20 osteoblasts; Clone20 osteoblast Shn3 3'UTR firefly luciferase, 24 h; inhibition, % at 12.5 µM; 360,000 compounds, 0.52% hits; AID 588674;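 active = mean inhibition of at least 75% with every replicate also reaching 75%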
CF NFkB inh: inhibitors of cystic fibrosis induced NF-kB. 360,000 compounds, 0.86% hits. AID 588850. KKLEB NF-kB-GFP reporter, PAF-induced, GFP fluorescence overnight. inhibition, % at 5 µM;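 active = at least 50% inhibition at 5 µM, scaled per plate between neutral and stimulator controls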;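 note: PAF is a Pseudomonas aeruginosa culture filtrate used as stimulus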
TRPM1 prom inh: MITF TRPM1 promoter inhibition in SK-MEL-5 cells; SK-MEL-5 TRPM1 promoter luciferase, 24 h; inhibition, % at 12.5 µM; 330,000 compounds, 0.83% hits;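 active = mean inhibition across replicates of 60% or more, whatever share of single replicates reaches that level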
Peg3 prom inh-2: Peg3 promoter inhibition confirmation; shares compounds with Peg3 prom inh-1; HeLa PEG-Prom luciferase reporter, luminescence, overnight; inhibition, % at 20 µM; 1,300 compounds, 84% hits; AID 602417;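 active = at 20 µM dose, 40% or more inhibition averaged across four replicates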
Hits are given with their value; . = inactive; ? = inconclusive; / = no result given; ! = not confirmed by another sample.

SMILES	HIF-2a block	Peg3 prom inh-1	KKLEB cytotox	Shn3 inh set2	CF NFkB inh	TRPM1 prom inh	others
CNC(=O)CN(Cc1ccccc1)S(=O)(=O)c1ccc(Cl)cc1	.	.	.	.	.	.
CC(O/N=C(\N)c1ccccc1)C(=O)Nc1cccc(C(F)(F)F)c1 (stereo not drawn)	.	.	.	.	.	.
O=C1CCC(C(=O)N2CCSCC2)CN1Cc1cccc(C(F)(F)F)c1 (stereo not drawn)	.	.	.	.	.	.
COc1ccc2sc3cccc(NCCN(C)C)c3c(=O)c2c1	.	97	.	.	.	/	Peg3 prom inh-2=66
Oc1c(C(Nc2nc3ccccc3s2)c2ccco2)ccc2cccnc12 (stereo not drawn)	.	.	.	.	.	.
Cc1cc(C(=O)c2ccc(Cl)cc2)c(NC(=O)CCl)s1	.	88.6	.	.	.	.
COc1ccc(Cl)cc1NC(=O)CN1CCN(S(=O)(=O)N2CCCCC2)CC1	.	.	.	.	.	.
CCOc1ccc(/C=N/Nc2cc(=O)n(C)c(=O)n2C)cc1	.	.	.	.	.	.
CC(/C=N\Nc1nnc2c(n1)[nH]c1c(C)cccc12)=C\c1ccco1	.	65	.	.	.	.	Peg3 prom inh-2=.
CC(=O)Nc1ccc(C(=O)NCC2(N3CCCCC3)CCCCC2)cc1	.	.	.	.	.	.
C[n+]1c2cc(N)ccc2cc2ccc(N)cc21	41!	96	.	?	.	64	Peg3 prom inh-2=96
COc1ccc(/C=C2\CCc3ccccc3C2=O)cc1OC	.	.	.	.	.	.
CCc1nc(N=Nc2c(O)[nH]c3ccccc23)c2c3c(sc2n1)CCC3	.	85	.	.	.	.	Peg3 prom inh-2=.
CCOC(=O)/C=c1/s/c(=C/c2ccc3cc(OC)ccc3c2)c(=O)n1CC(=O)NCc1ccc2c(c1)OCO2	.	.	.	.	.	.
CC(=NNC(=S)N1CCN(c2ccccn2)CC1)c1ccccn1	.	.	.	.	.	.
COC(C(=O)C(O)C(C)O)C1Cc2cc3cc(OC4CC(OC5CC(O)C(O)C(C)O5)C(O)C(C)O4)c(C)c(O)c3c(O)c2C(=O)C1OC1CC(OC2CC(OC3CC(O)C(OC)C(C)O3)C(O)C(C)O2)C(O)C(C)O1 (stereo not drawn)	.	100	.	.	90	.
COc1cc(CN2C(=O)C(NC(=O)c3ccco3)(C(F)(F)F)C3=C2CC(C)(C)CC3=O)cc(OC)c1 (stereo not drawn)	.	.	.	.	.	.
COc1cc2cnc(-c3ccccc3)c(-c3ccc(C(F)(F)F)cc3)c2cc1OC	.	64	.	.	.	.
O=C(NNS(=O)(=O)c1ccc(C(F)(F)F)cc1)c1cnn(-c2ccccc2)c1C(F)(F)F	.	.	.	.	.	.
Cc1ccc(S(=O)(=O)NC(Cc2ccccc2)C(=O)NN)cc1 (stereo not drawn)	.	.	.	.	.	.
Fc1ccc(-c2nn(-c3ccccc3)cc2CNCc2ccccc2)cc1	.	62	.	.	.	.	Peg3 prom inh-2=.
O=C(CN(C(=O)c1csnn1)c1ccccc1C(F)(F)F)NC1CCCCC1	.	.	.	.	.	.
Cc1ccc(C(=O)N(CCCN(C)C)c2nc3ccc(Cl)cc3s2)cc1C	.	56	.	.	.	.	Peg3 prom inh-2=93
CC12CCC(O)CC1=CCC1C2CCC2(C)C3=NN=CC3CC12 (stereo not drawn)	.	51	.	.	.	.
COc1ccc(NC(=O)c2cc(-c3ccccn3)nc3ccccc23)cc1S(=O)(=O)N(C)C	.	61	.	.	.	.	Peg3 prom inh-2=54
OCC1OC(n2ccc3c(NO)ncnc32)C(O)C1O (stereo not drawn)	.	100	-92	99	86	95	Peg3 prom inh-2=98
Cc1ccc(NC(=S)NC(=O)c2ccc(F)cc2)cc1S(=O)(=O)Nc1ccccc1Cl	.	55	.	.	.	.	Peg3 prom inh-2=58
CC(=O)c1ccc(N(C(=O)CNC(=O)c2cccs2)C(C(=O)NCC2CCCO2)c2ccccc2)cc1 (stereo not drawn)	.	94	.	.	.	.
CC(C)(C)N(Cc1ccccc1)C(=O)COC(=O)CSc1ccc([N+](=O)[O-])cc1	.	.	.	.	.	.
O=c1c2ccccc2sc2nc(CCl)nn12	.	104	.	.	.	.	Peg3 prom inh-2=93
